PubChem BioAssay (NCATS)
Unmarked numbers belong to inactive results. Active and inactive are the calls of the source. Cut-off read from the data, not from the text of the source: active = potency below about 10 µM; inactive = the rest. Residues, ends and D or L forms follow the SMILES beside them.

Each compound was assayed against Lysosomal acid glucosylceramidase (Homo sapiens) (UniProt P04062) (assay: Glucocerebrosidase-p2 (AID 348)). Settings: purified GBA, blue fluorogenic substrate, 40 min.
Excerpt: Beta-glucocerebrosidase catalyzes the hydrolysis of beta-glucocerebroside to glucose and ceramide. The inherited deficiency of beta-glucocerebrosidase results in Gaucher disease, which is characterized by a wide variety of symptoms including hepatosplenomegaly, anemia, thrombocytopenia, bony lesions and bone marrow infiltration with characteristic storage cells, known as Gaucher cells. There are also forms of the disorder affecting the central nervous system. Patients with the same genotypes can manifest with diverse clinical presentations and it is believed that improper folding and trafficking of beta-glucocerbrosidase may contribute to the phenotypes observed.
Low molecular weight molecules, acting as chaperones, may potentially restore trafficking of misfolded beta-glucocerebrosidase from the endoplasmic reticulum to the lysosomes, thereby enhancing functional lysosomal beta-glucocerebrosidase activity.
Using normal beta-glucocerebrosidase, an assay was developed to screen for small molecule inhibitors that could potentially act as molecular chaperones on the mutant forms [developed with NIH investigator Dr. Ellen Sidransky#s laboratory]. Two pro-fluorescent substrates were chosen for two screens against a small molecule library. One beta-glucocerebrosidase assay used Resorufin beta-D-Glucopyranoside (Marker Gene Technology Inc.), generating a red fluorescent product. The second assay used […] fluorescent product. The Km for the Resorufin beta-D-Glucopyranoside and Fluorescein di-beta-D-Glucopyranoside were determined to be 71.2 uM and 855 uM, respectively. The IC50 values of Conduritol B Epoxide, a known glucocerebrosidase inhibitor, were determined to be 87.5 uM and 117 uM, respectively. The use of two difference pro-fluorescent substrates in the screens helped to eliminate false positives. All compounds were screened in a titration series resulting in AC50s (e.g., IC50s or EC50s). Data normalization and AC50 calculations were accomplished using GeneData software.
NCGC Assay Protocol Summary
Both enzyme and substrate were diluted in buffer composed of 50mM citric acid/KH2PO4, 10mM sodium taurocholate and 0.01% tween-20 at pH 5.9. The final concentration of the enzyme was 0.2 nM in both assays. The compound library was titrated in 7 to 15 concentrations for the primary screens with a final concentration ranging from 0.6 nM to 50 uM. This particular assay protocol is for the "blue" substrate, and it was performed in 1536-well plate format as follows:
Blue fluorescence substrate assay:
1 uL substrate (final concentration of 80 uM)
Incubate at room temperature (RT) for 40 minutes
3 uL stop solution (1 M NaOH and 1 M glycine in water)
Read the plate in Viewlux plate reader (Ex=365(10) and Em=440(10)).
Potency is the fitted concentration of half-maximal effect.

Lysosomal acid glucosylceramidase (Homo sapiens), sequence (P04062 whole entry, looked up): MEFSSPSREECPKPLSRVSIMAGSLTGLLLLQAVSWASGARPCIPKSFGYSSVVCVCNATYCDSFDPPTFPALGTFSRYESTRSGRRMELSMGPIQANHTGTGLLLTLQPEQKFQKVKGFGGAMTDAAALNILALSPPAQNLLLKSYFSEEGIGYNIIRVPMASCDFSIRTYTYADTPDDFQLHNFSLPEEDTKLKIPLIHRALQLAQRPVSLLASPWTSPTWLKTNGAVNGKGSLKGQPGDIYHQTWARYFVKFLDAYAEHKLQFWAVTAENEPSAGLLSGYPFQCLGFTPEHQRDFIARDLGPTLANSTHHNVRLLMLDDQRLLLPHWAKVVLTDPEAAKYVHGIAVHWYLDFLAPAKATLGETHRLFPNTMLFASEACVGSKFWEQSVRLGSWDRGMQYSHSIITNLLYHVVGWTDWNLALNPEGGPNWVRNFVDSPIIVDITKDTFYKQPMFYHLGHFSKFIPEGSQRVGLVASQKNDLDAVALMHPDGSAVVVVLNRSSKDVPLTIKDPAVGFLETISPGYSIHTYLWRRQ

SMILES	Potency
N=C(N)SCc1cccc(-c2nc3ccccc3c(=O)o2)c1	> 11.4 µM
Clc1ccc2c(NC3CCC(N4CCCCC4)CC3)ccnc2c1 (stereo not given)	> 11.4 µM
O=c1c(-c2cccs2)nc2cnc(Oc3ccccc3)nc2n1C1CC1	> 11.4 µM
N#C[C@@H](N=Nc1ccccc1C(=O)O)C(N)=O	> 11.4 µM
O=C(O)[C@@H]1[C@@H](C(=O)NCc2cccnc2)[C@@H]2C=C[C@@H]1O2	> 11.4 µM
Nc1ncnc2nc(N3CCN(CCO)CC3)[nH]c12	> 11.4 µM
Nc1nc(-c2cccc([N+](=O)[O-])c2)cc(-c2cc(-c3cccc([N+](=O)[O-])c3)nc(N)n2)n1	> 11.4 µM
Cc1cc(OCc2nc(N)nc(N)c2-c2ccc(Cl)c(Cl)c2)ccc1[N+](=O)[O-]	> 11.4 µM
C[C@](O)(c1ccccc1)c1nccc2ccccc12	> 11.4 µM
CN(C)CCN(c1ccccn1)c1ccccn1	> 11.4 µM
O=C(O)c1c(-c2c3ccc(=O)cc-3oc3cc(O)ccc23)cc2ccccc2c1-c1ccccc1	> 11.4 µM
[O-][N+](CCO)(CCO)c1ncnc2nc[nH]c12	> 11.4 µM
NC1=C2NC=N[C@@H]2N(C/C=C\c2ccccc2)C=N1	> 11.4 µM
Cc1ccc(S(=O)(=O)N[C@H](CO)C(=O)O)cc1	> 11.4 µM
COc1cc(O)c2c(O)c3c(c4c2c1[C@@]1(C4)C(C)=CCCC1(C)C)[C@H](O)[C@@]1(O)CC(=O)C(C(N)=O)=C(O)[C@]1(O)C3=O	> 11.4 µM
ON(CCc1ccccn1)Cc1ccccc1	> 11.4 µM
Cc1ccc(S(=O)(=O)NCc2cccc([N+](=O)[O-])c2)cc1	> 11.4 µM
O=C(c1cc(Br)ccc1O)c1cc(Br)ccc1O	> 11.4 µM
N[C@H](CO)C(=O)NCC(=O)O (HELM PEPTIDE1{[dS].G}$$$$V2.0)	> 11.4 µM
CN(C)c1ccc(N=Nc2cccc3ccoc23)cc1	> 11.4 µM

SMILES	Potency
CC1(C)O[C@H]2[C@@H](O1)[C@@H](On1nnc3ccc(Cl)cc31)O[C@@H]2[C@@H]1COC(C)(C)O1	> 11.4 µM
CC(=O)N[C@H](Cc1ccc(O)cc1)C(=O)O	> 11.4 µM
NCOC(=O)Cc1ccc(Br)cc1	> 11.4 µM
NCCC1([N+](=O)[O-])CCNCC1	> 11.4 µM
CC(=O)Nc1ccc2c(c1)/C(=C/c1ccc([N+](C)(C)C)cc1)c1ccccc1-2	9.02 µM (active)
COc1ccc(-c2nc3cnc(N4CCNCC4)nc3n(Cc3cccc(OC)c3)c2=O)cc1	> 11.4 µM
COc1cccc2c1C(=O)c1c(O)c3c(c(O)c1C2=O)C[C@](O)(C(=O)CO)C[C@@H]3O[C@H]1C[C@H](N)[C@@H](O)[C@H](C)O1	> 11.4 µM
O=CN1CCN(C[C@H](O)CN2CCCCC2)CC1	> 11.4 µM
N[C@@H](CNO)C(=O)O	> 11.4 µM
NC(=O)[C@@H]1CCCNC1	> 11.4 µM
O=c1[nH]c(=S)[nH]c2c1CN(CCCN1CCOCC1)CN2	> 11.4 µM
CN(C)C[C@H]1CCC2=C(C1=O)C(c1ccc(Cl)c(Cl)c1)C1=C(CC[C@H](CN(C)C)C1=O)O2	> 11.4 µM
CC(C)C1=C[C@@]23CC[C@@H]4[C@](C)(CCC[C@@]4(C)C(=O)O)[C@@H]2C[C@@H]1[C@@H](C(=O)O)[C@@H]3C(=O)O	> 11.4 µM
Cc1ccc(C(N)=Nc2ccccc2)cc1	> 11.4 µM
C[C@H](C(=O)c1ccncc1)c1ccccn1	> 11.4 µM
COc1ccc(/C=C(\C#N)C(N)=O)c(OC)c1	> 11.4 µM
O=C(O)/C=C\C(=O)Nc1ccc2c(c1)C(=O)c1cc(F)ccc1-2	> 11.4 µM
FC(F)(F)c1cc(NC(=S)N2c3ccccc3-n3cccc3[C@H]2c2cccnc2)cc(C(F)(F)F)c1	> 11.4 µM
COc1ncc2nc(C)c(=O)n(C)c2n1	> 11.4 µM
NC(=O)C[C@H](N)C(N)=O	> 11.4 µM
